Source: PubChem
Compounds with a hit are over-represented: about 1.6% of the library has one in this group of screens.
PKA-R1A act: activators of PKA-R1A holoenzyme, primary screen, biochemical, fluorescence polarization, Cy5-IP20, bovine R1A, mouse PKAc | hit rate 0.083% among 340,000 | AID 504707, 2011 | activation, % at 11.4 µM | PKA-R1A dissociation; scaled: DMSO 0%, 113 µM cGMP 100% | cAMP-dependent protein kinase type I-alpha regulatory subunit (Bos taurus) + …;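 active means percent activation above the mean of all tested compounds plus 3 SD, cut at about 19% in these data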;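 further: higher means more PKAc released from R1A so a rise in polarization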
ATG4B inhibitor: ATG4B protease inhibitors, primary screen, biochemical, fluorescence, uHTS | Cysteine protease ATG4B (Homo sapiens), Q9Y4P1 | ATG4B cleavage of LC3-PLA2, NBD-HPC fluorescence, 1 h | inhibition, % at 8.33 µM | hit rate 0.51% among 340,000; in the data active means inhibition above about 40%
Target sequence (Q9Y4P1 whole entry, looked up): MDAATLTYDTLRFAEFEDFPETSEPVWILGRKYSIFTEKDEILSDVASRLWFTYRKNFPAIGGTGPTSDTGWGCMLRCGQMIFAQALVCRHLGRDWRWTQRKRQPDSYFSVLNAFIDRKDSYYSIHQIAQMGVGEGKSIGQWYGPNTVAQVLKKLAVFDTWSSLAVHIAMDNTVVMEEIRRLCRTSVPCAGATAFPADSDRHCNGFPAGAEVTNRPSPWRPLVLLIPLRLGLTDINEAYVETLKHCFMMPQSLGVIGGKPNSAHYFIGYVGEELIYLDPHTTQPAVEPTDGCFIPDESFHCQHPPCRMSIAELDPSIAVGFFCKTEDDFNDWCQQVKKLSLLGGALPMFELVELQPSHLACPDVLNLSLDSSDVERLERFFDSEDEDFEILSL
NRP1-CendR mod: modulators of CendR peptide binding to NRP-1, primary screen, biochemical, fluorescence polarization, uHTS. Neuropilin-1 (Homo sapiens), O14786. FAM-RPARPAR peptide binding to NRP-1. AID 602438, 2012. hit rate 0.85% among 360,000. inhibition, % at 25 µM;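 active means inhibition or corrected inhibition above about 18%, plus a signal ratio from 0.5 to 1.5, limit read from the data, passing the limit was not always enough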
PKA-R2B activ: activators of PKA-R2B holoenzyme, primary screen, biochemical, fluorescence polarization, Cy5-IP20, human; AID 504700, 2011; PKA-R2B holoenzyme dissociation; R2B truncated from residue 108, S112A mutant; 0% DMSO only, 100% 113 µM cGMP; cAMP-dependent protein kinase catalytic subunit beta (Homo sapiens) + cAMP-dependent …; hit rate 0.079% among 340,000; activation, % at 11.4 µM;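 active means activation above a cutoff set at the mean over all compounds plus 3 SD, cut at about 18% in these data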;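 further: higher means more holoenzyme dissociation and a rise in polarization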
VLA-4 inh: inhibition in human VLA-4 binding assay, primary screen, VLA-4 allosteric modulator project, MLPCN library, flow cytometry, VLA-4 expressing cells | Integrin alpha-4 (Homo sapiens), P13612 | ligand binding flow cytometry | inhibition, % (about 7 µM as worked out from the volumes in the protocol) | hit rate 0.2% among 330,000 | AID 2557, 2010; in the data active means inhibition above about 50%
R2B FP artifact: fluorescence polarization artefacts, biochemical, artefact control for PKA-R2B activator project. shares compounds with PKA-R2B activ. FP artifact counterscreen. activation, % at 11.4 µM. hit rate 6% among 270. AID 504796, 2011; in the data active means activation above about 20%;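 further: Cy5 labelled IP20 peptide probe with compound but no PKA protein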
PKA-R2B act conf: activators of PKA-R2B holoenzyme, confirmation, biochemical, fluorescence polarization, human | shares compounds with PKA-R2B activ | PKA-R2B complex, activation | activation, % at 11.4 µM | hit rate 9% among 270 | AID 504797, 2011; in the data active means activation above about 19%
Numbers without * were called inactive; i = inactive; . = no result shown; + = active, no number; ! = not confirmed by another sample.

SMILES	PKA-R1A act	ATG4B inhibitor	NRP1-CendR mod	PKA-R2B activ	VLA-4 inh	R2B FP artifact	PKA-R2B act conf
CC(=O)c1c(C(C)=O)c(C)n(-c2ccc(O)cc2)c1C	-2.8	-2.0	0.3	12.2	2.2	.	.
CCCN(C)C[C@@H]1Oc2ncc(Br)cc2C(=O)N([C@@H](C)CO)C[C@H]1C	3.2	.	-11.8	20.4*	.	5.2	3.4
COCCNC(=O)CN(Cc1ccccc1)C(=O)CCC(=O)Nc1nccs1	0.0	-2.0	14.7	19.1*	10.9	2.4	-4.3
COc1ccc(CNC(=O)C2CCN(C(=O)c3ccc(-c4ccccc4)cc3)CC2)cc1	8.4	-8.0	9.7	-6.8	4.8	.	.
O=C(Nc1cccc(S(=O)(=O)Nc2ccc(Cl)cc2)c1)c1ccccn1	-13.9	-14.8	9.3	-4.7	4.1	.	.
C=CCOC(=O)C1=C[C@H](C2CCCCC2)C[C@H](OCc2ccc(CO)cc2)O1	-1.6	2.2	-9.4	-8.9	.	.	.
COc1ccc(C(N)c2csc(Nc3ccc(C(F)(F)F)cn3)n2)cc1 (stereo not drawn)	.	.	-17.7	.	.	.	.
Cc1ccc(S(=O)(=O)NCc2cccnc2)cc1C(=O)N1CCCC1	2.1	-0.4	6.6	16.8	-1.2	.	.
O=C1N[C@@H](c2ccccc2)COC(=O)[C@H](Cc2ccc(F)cc2)C/C=C\C[C@H]1CC(=O)N(CCO)Cc1ccccc1	-9.8	-12.1	-4.2	4.3	.	.	.
Cc1cc(C(=O)c2ccccc2)c(NC(=O)CN2CCOCC2)s1	-15.0	-8.8	-4.0	18.5*	-2.5	0.3	-0.4
Cc1nc(CCNC(=O)CC2C(=O)NCCN2Cc2ccoc2)nc2c1CCCC2 (stereo not drawn)	4.2	3.7	-3.8	22.6*	1.9	3.2	3.0
CCCc1cc(=O)n2[nH]c(NCc3c(Cl)cccc3Cl)nc2n1	14.7	-2.9	-13.4	24.1*	6.3	22.2*	17.9
COc1ccc(OC)c(C(=O)c2coc3ccc(OC(C)=O)cc23)c1	2.8	0.6	-8.0	21.3*	6.0	2.6	0.0
Cc1cccc(C)c1N1C(=O)c2ccccc2NC(=O)C1C(=O)NCCOc1ccccc1 (stereo not drawn)	.	.	0.4	.	.	.	.
CC(C(=O)O)c1ccc(-c2ccccc2)c(F)c1 (stereo not drawn)	-7.9	-6.5	-15.9	20.6*!	29.7	0.4	5.4
CN1C2CCC1CC(NC(=O)c1cc(S(=O)(=O)N(C)C)c(Cl)cc1Cl)C2 (stereo not drawn)	4.8	-9.1	12.1	19.0*	-1.5	1.9	0.9
Cc1ccc(Cn2cnc3c(cnn3C(C)(C)C)c2=O)cc1	-0.1	0.9	7.5	-4.1	5.8	.	.
O=C(COc1ccc2c(c1)oc(=O)c1ccccc12)NCC1CCC(C(=O)O)CC1 (stereo not drawn)	-2.7	-22.6	1.1	7.7	45.8	.	.
O=C(Cc1ccc(Cl)cc1Cl)NC1CCCCCC1	10.1	-4.3	-11.8	22.6*	22.7	-4.3	-1.0
C=CCNC(=O)c1onc(CSc2ccncc2)c1C(=O)NCC=C	-9.4	-1.5	19.6	22.4*	-9.2	2.9	0.0
O=C(N/N=C/c1cc(O)ccc1[N+](=O)[O-])c1ccc2c(c1)OCCO2	-1.1	-4.1	-14.0	19.5*	7.4	5.3	-0.1
Cc1ccc(OCc2cc(C(=O)NC(C)Cc3cnccn3)no2)cc1C (stereo not drawn)	3.8	-7.7	-9.0	20.6*	-6.4	6.5	4.7
CC1CCC(NC(=S)NCCN(C)C)CC1 (stereo not drawn)	-9.6	14.3	5.3	-4.1	-6.2	.	.
CC1(c2nc3ccccc3[nH]2)c2ccccc2C(=O)N1C1CC1 (stereo not drawn)	.	.	-10.1	.	.	.	.
CCC(=O)Nc1sc2c(c1C(N)=O)CCC2	4.0	-2.5	8.7	22.1*	-53.9	1.4	0.1
SMILES	PKA-R1A act	ATG4B inhibitor	NRP1-CendR mod	PKA-R2B activ	VLA-4 inh	R2B FP artifact	PKA-R2B act conf
Cc1ccccc1-c1nnc(SCC(=O)NC2CCS(=O)(=O)C2)n1C (stereo not drawn)	8.5	5.2	1.6	19.0*	11.3	6.2	2.0
COc1ccc(CN2CCN(Cc3ccc4ccccc4c3)CC2)cc1OC	-8.6	-7.3	-7.5	23.5*	3.2	-1.9	-5.0
S=C(NCc1ccncc1)Nc1cccc(Cl)c1	10.4	2.5	8.1	-3.9	40.5	.	.
COc1ccc(NC(=O)N2CCN(C(=O)C3CCCO3)CC2)cc1 (stereo not drawn)	-2.0	9.8	-6.9	-1.8	3.7	.	.
CN(CCOc1ccccc1)CC(=O)Nc1ccc(Cl)cc1[N+](=O)[O-]	-2.2	0.2	7.0	20.7*	-1.9	-1.9	-2.9
CN(C)c1ccc(NC(=O)CN2CCc3ccccc3C2)cc1	-3.6	-2.7	0.6	0.3	-4.0	.	.
Cc1nc2scc(C)n2c(=O)c1S(=O)(=O)Nc1ccc(F)cc1	11.8	-1.1	-2.1	21.7*	-8.3	4.4	1.8
COc1ccc(CCNC(=O)Cn2c(=O)oc3cc(Cl)ccc32)cc1OC	7.3	0.6	-6.8	18.5*	-7.0	-0.2	-2.3
NC(=O)CC(NC(=O)c1ccc(Br)cc1)c1ccc(N2CCC(Cc3ccccc3)CC2)c([N+](=O)[O-])c1 (stereo not drawn)	-0.6	-2.1	7.5	18.5*	-6.0	9.8	10.8
O=C(COC(=O)c1ccc(O)cc1)Nc1ccc(OC(F)F)cc1	3.4	-2.5	-10.9	-1.2	40.2	.	.
Cc1ccc(C(=O)Nc2cccc(C(F)(F)F)c2)cc1Nc1cnccn1	5.8	-7.7	7.1	-3.2	11.5	.	.
O=S(=O)(NC1CCCC1)c1ccc(S(=O)(=O)N(Cc2cccs2)CC2CCCO2)cc1 (stereo not drawn)	4.7	3.4	-0.5	19.5*	6.5	0.2	0.6
O=C(O)C1(C(=O)O)CCC1	i	2.9	-5.2	+	6.4	i	i
COc1ccc(CCNC(=O)Cc2ccc(Cl)cc2)cc1OC	-2.1	1.9	-0.1	-4.9	8.2	.	.
CCOC(=O)c1c(C)nc2sc3c(=O)n(-c4ccc(C(C)=O)cc4)cnc3c2c1-c1ccc(Cl)cc1	4.0	-12.8	8.0	-3.3	10.3	.	.
CCCN(CC(=O)Nc1ccccc1C)C(=O)c1cccc(S(=O)(=O)N2CCN(c3ccccc3)CC2)c1	10.4	-5.9	6.7	3.6	-3.1	.	.
COC(=O)c1ccccc1NS(=O)(=O)c1ccc2c(c1)oc(=O)n2C	-9.7	0.8	0.8	2.0	-7.3	.	.
Cc1cccc(/C=N/NC(=O)c2cc(Br)ccc2OCc2ccccc2)n1	0.9	4.0	6.5	19.2*	17.3	8.0	2.0
